From PubChem BioAssay (NCI)
Compounds without any hit were thinned out: in the full panel of roughly 83,000, 20% have a hit.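 The endpoint reported here, percent growth, reads 100 for growth as untreated, 0 for no net growth and -100 for all cells dead.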 Values without a mark were called inactive. The source made the active and inactive calls.

tested on: SK-MEL-28 melanoma; assay: NCI-60 one-dose screen, 48 h (100 = growth as untreated, 0 = no growth, -100 = all killed); settings: 10 µM unless noted
Description: Growth inhibition of the SK-MEL-28 human tumor cell line is measured as a screen for anti-cancer activity. Cells are grown in 96 well plates and exposed to the test compound for 48 hours. Compounds are tested at a single concentration, which is 10^-5 M for most compounds. The reported endpoint is percent growth (GI% or GIPRCNT), where numbers from 0 - 100% represent growth inhibition, and numbers from -100% - 0 represent cell death. For example, a value of 40 represents 60% growth inhibition. A value of 0 means no net growth occurred over the course of the experiment. A value of -40 indicates 40% of cells at the beginning of the experiment died by the end of the experiment. A value of -100 means all cells are dead at the end of the experiment.
NCI-60 Human Tumor Cell Lines Screen was performed using the standard one-dose NCI protocol, which is described in more detail at https://dtp.cancer.gov/discovery_development/nci-60/default.htm.
Compounds with GIPRCNT values below 10 were considered active. Activity score was based on GIPRCNT using the following formula: […]
Score is 0 for GIPRCNT values of 100 or above, 50 for GIPRCNT values of 0, and 100 for GIPRCNT values of -100.

Point of comparison: `OCCCCc1nccc2c1[nH]c1ccccc12`, growth 111%. Against it:
- CC(C)(O)c1cccc(F)c1 — lower, 101%
- C[C@@H]1C(=O)N(C[C@@H](Cc2ccccc2)NC(=O)OCc2ccccc2)[C@]1(Cc1ccccc1)C(=O)OCc1ccccc1 — lower, 63.9%
- CCOC(=O)N1CCc2c(sc3c2C(=O)N[C@H](c2ccc(OC)cc2)N3)C1 — lower, 109%
- CCc1cc(Cc2cc(CC)cc(C(C)(C)C)c2O)c(O)c(C(C)(C)C)c1 — lower, 46%
- O[C@H]1CO[C@H]2[C@@H]1OC[C@@H]2Oc1ccc(Nc2nc(Nc3ccc(F)c(Cl)c3)ncc2F)cc1Cl — lower, 99.7%
- N=C(N)c1ccc(-c2ccc(-c3ccc(Cl)cc3Cl)o2)nc1 — lower, 80.9%
- C[C@@H]1C(=O)N(C[C@H](Cc2ccccc2)NC(=O)OCc2ccccc2)[C@]1(Cc1ccccc1)C(=O)OC(C)(C)C — lower, 85.3%
- CC(C)OC(=O)NNC(=O)c1ccncc1 — lower, 110%
- O=C(NC(=S)Nc1ccc(-c2nc3ccccc3[nH]2)cc1)c1ccc2ccccc2c1 — lower, 40.5%
- CS(=O)(=O)c1ccc(-c2[nH]c3ccc(F)cc3c2/C=N/NC(N)=S)cc1 — lower, 39.5%
- C=C(C)[C@@H]1CC[C@]2(CO)CC[C@]3(C)[C@H](CC[C@@H]4[C@@]5(C)C=C(C#N)C(=O)C(C)(C)[C@@H]5CC[C@]43C)[C@@H]12 — lower, 20.9%
- C/C(=N\NC(=O)Cn1c(-c2ccc(S(C)(=O)=O)cc2)nc2cc(Cl)ccc21)c1ccc(Cl)cc1 — lower, 90%
- CCN1CCN(c2ccc(Nc3cc(-c4cccnc4Nc4c(Cl)c(OC)cc(OC)c4Cl)ncn3)cc2)CC1 — lower, 100%
- Nc1ccc(-c2cc3c(Nc4ccc(OCc5cccc(F)c5)c(Cl)c4)ncnc3s2)cc1 — lower, 39.3%
- CN1C[C@@H](c2ccc(Cl)cc2)[C@]2(NC(=S)N(c3ccc(F)c(Cl)c3)C2=O)[C@@]12C(=O)NC1C=CC(Cl)=C[C@H]12 (stereo not given in full) — lower, 72.6%
- COc1cc2c(cc1OC)-c1ccc3cc4c(cc3c1N(CCCN1CCCCC1)C2)OCO4 — lower, 80.4%
- CNC=O — lower, 96.6%
- CCN(CC)CCCNC(=O)c1ccc(N)cc1 — lower, 96.8%
- NS(=O)(=O)c1cn(-c2ncnc3nc[nH]c23)ccc1=O — lower, 105%
- CC(=O)Nc1cccc(C2=CC(c3ccc(C)cc3)n3ncnc3N2)c1 (stereo not given) — lower, 107%
- Cc1c(C(=O)O)nnn1-c1nccs1 — lower, 108%
- COc1cc(/C=C/C(=O)c2ccc(Nc3nc(Nc4ccccc4)nc(Nc4ccc(Cl)cc4)n3)cc2)cc(OC)c1OC — lower, 39.9%
- CCOC(=O)c1ccc(NC(=O)CCCN(CC)CC)cc1 — lower, 109%
- C[C@@H]1CC[C@@H]2[C@@H]1[C@H](OC(=O)/C=C/c1ccccc1)[C@]1(C3CCCCC3)C[C@@H](NC(=O)CO)[C@@]2(C)O1 — lower, 98.8%
- N#Cc1c(N)nc2c(nnn2-c2cccc(Br)c2)c1N — higher, 117%
- O=C(NC1CCOCC1)c1ccc2c(c1)CN(c1ncc(Cc3cccc(-n4cccn4)c3)s1)CC2 — lower, 88.3%
- c1ccc(-c2oc3ccccc3c2-c2ccccc2)cc1 — higher, 113%
- Cc1c(Cl)cccc1NS(=O)(=O)c1ccccc1 — lower, 99%
- CN(C)CCC(O)(Cc1ccccc1)c1ccccc1 (stereo not given) — higher, 112%
- CCCCNC(=O)NS(=O)(=O)c1ccc(N2N=C(c3ccc(C)cc3C)CC2c2ccc(N(C)C)cc2)cc1 (stereo not given) — lower, 45.5%
- c1ccc2c(c1)nc(-n1ccnc1)c1nc3ccccc3n12 — lower, 82.5%
- NC(=O)c1c(NC(=O)c2ccccn2)sc2c1CCC(=O)C2 — lower, 39.9%

In the case of `COc1cc2cc(Oc3ccc(NC(=O)Nc4cc(C(F)(F)F)cc(C(F)(F)F)c4)cc3)c(C)nc2cc1OCCN1CCCCC1`, the growth was -95.5% (active).
`CCCCCCNCc1cc(C(C)(C)C)cc(CNCCCCCC)c1O` was tested, and the growth was -88.8% (active).
For `CN(CCCCCCCCNc1ccnc2ccccc12)Cc1ccc(-c2ccc(-c3ccc(C#N)cc3)s2)cc1`, the growth was -84.1% (active).
With `CN=C1C=CC(=C(c2ccc(N(C)C)cc2)c2ccc(N(C)C)cc2)C=C1` the growth was -44.9% (active).
With `CCNCCNc1cc(-c2cccc(C(F)(F)F)c2)c(C#N)c2nc3ccccc3n12` the growth was -81.9% (active).
With `Cc1nc2ccccc2c(/C=C/c2ccc(Cl)cc2)c1C(=O)/C=C/c1ccc(Cl)cc1` the growth was -66.6% (active).
`Oc1[nH]c2ccccc2c1/C=c1/cc2c(c(-c3ccc(F)cc3)n1)=Nc1ccccc1-2` was tested, and the growth was -47.3% (active).
